# In all, about 63,000 compounds went through this assay and about 1,100 (1.7%) were called active. The full list was thinned out, with actives kept by preference. Entries with a potency or affinity are not part of this list. A number with no mark means an inactive call. No stated cut-off is given here; in the data, active means cytotoxicity above about 50%; inactive means the rest.
# Assay: cytotoxicity in HPDE-C7 cells, cell-based, fluorescence, HTS (AID 430);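 further: cells exposed to compound for 48 hours before viability readout; 0% = vehicle and 100% = reference cytotoxic drug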
# Conditions: HPDE-C7 pancreatic duct cells viability, at 10 µM, stronger effect = higher value
row,SMILES,cytotoxicity
1,O=C(Nc1ccc(N2CCOCC2)c(Cl)c1)c1ccco1,-5.7%
2,COc1ccccc1N1CC(C(=O)OCC(=O)c2ccc(F)cc2)CC1=O (stereo unspecified),-16.4%
3,O=C(O)c1[nH]c2ccc(Cl)cc2c1CC(=O)N1CCN(C(=O)c2ccco2)CC1,-1%
4,O=C(Nc1ccc(Cc2ccncc2)cc1)C1CC1,-38.5%
5,CCCCP(=O)(CCCC)Cc1ccccc1O,-0.6%
6,Cc1ccc(N2CCN(c3ccc(C)cc3)C2c2ccncc2)cc1,-18.2%
7,Cc1ccccc1NC(=O)c1ccc(F)c(S(=O)(=O)N2CCN(c3ccccn3)CC2)c1,-26.8%
8,CN(C)CCNc1nc(-c2ccco2)c2c(c1C#N)CC(C)(C)OC2,2.7%
9,CC(C)c1nnc(NC(=O)CCS(=O)(=O)c2nc(-c3cccs3)cc(C(F)(F)F)n2)s1,87% (active)
10,Cn1c(CNC(=O)c2ccc(F)cc2)nc2ccccc21,0.8%
11,CCOC(=O)c1ccccc1NC(=O)CN1CCC(n2nnc3cc(F)ccc32)CC1,13.5%
12,CN(C)S(=O)(=O)c1cccc(C(=O)Nc2ccc(Cl)cn2)c1,-15.5%
13,CCOC(=O)N1CCN(C(=O)c2ccc3c(c2)sc2nc(-c4ccc(OC)cc4)cn23)CC1,12.1%
14,NC(=O)CSc1nc2ccccc2n1-c1ccccc1,-1.9%
15,O=C(c1cccn2c(=O)c3ccc(Cl)cc3nc12)N1CCN(Cc2ccc3c(c2)OCO3)CC1,-0.1%
16,CCOc1cc(S(=O)(=O)NCC2OCCc3ccccc32)c(OCC)cc1-n1cnnn1 (stereo unspecified),2.3%
17,COC(=O)Nc1ccc(NC(C)=O)cc1,-16%
18,COc1ccc(Cl)cc1NC(=O)C1CCCN(S(=O)(=O)c2cccc3nonc23)C1 (stereo unspecified),-12.6%
19,Cc1nn(Cc2ccccc2)c(C)c1C(=O)Nc1ccc(N2CCOCC2)cc1,6.2%
20,COc1ccc(OCc2nc(N)nc(Nc3cccc(C)c3C)n2)cc1,-10.3%
21,O=C(Cn1nnc2ccccc2c1=O)NC1CCCc2ccccc21 (stereo unspecified),-10.4%
22,CCOC(=O)C1=C(C)NC(=O)NC1/C(C)=C/c1ccccc1 (stereo unspecified),-16%
23,COC(=O)c1sc(NC(=O)CSc2nnc(C(C)C)n2C)nc1C,-8.2%
24,CCOC(=O)N1CCN(C/C(C)=C/c2ccccc2)CC1,-6%
25,COCCn1c(SCC(=O)N2CCCC2)nnc1-c1ccoc1C,5.7%
26,Cc1nn(CCO)c2c1C(=O)CCC2,-9.1%

row,SMILES,cytotoxicity
1,Cc1nn(-c2ccc(F)cc2F)c2c1-c1nc(N3CCCC3)ncc1CC2,3.8%
2,COC(=O)c1ccc(CSc2ncnc3c2nnn3-c2ccc(OC)cc2)o1,-1%
3,Cc1ccc(SCc2cn3c(C)csc3n2)cc1,-10.2%
4,CCN1CCN(c2ncc(C(=O)N3CCCc4ccccc43)c3ccccc23)CC1,-18.1%
5,Cc1cccc(-c2nnn(CC/C(N)=N/O)n2)c1,2.8%
6,Cc1nn(CCCNC(=O)C2CCCO2)cc1Br (stereo unspecified),-8.3%
7,COC(=O)c1ccccc1NC(=O)c1ccc(COc2ccccc2)o1,-7.8%
8,O=C(c1cnn2c1NC(c1ccco1)CC2C(F)(F)F)N1CCN(c2cccc(Cl)c2)CC1 (stereo unspecified),50.2% (active)
9,CC1=C(C(=O)Nc2ccccc2)C(c2ccco2)C(C#N)=C(SCc2ccccc2)N1 (stereo unspecified),63.1% (active)
10,Cc1cc(C)c2c(CN3CCN(C/C=C/c4ccccc4)CC3)cc(=O)oc2c1,69.9% (active)
11,C=CCn1cnc2c(c1=O)c1nc3ccccc3nc1n2-c1ccccc1,1.4%
12,Cc1cc(C)n(S(=O)(=O)c2ccc3ccccc3c2)n1,28.5%
13,c1ccc(-c2nnc3sc(-c4csc5c4CCCC5)nn23)cc1,75% (active)
14,CCCC1COC(Cn2cncn2)(c2ccc(C)cc2)O1 (stereo unspecified),-5.7%
15,COc1cc2cc3c(N)c(C(=O)NCc4ccco4)sc3nc2cc1OC,31.5%
16,CCOc1ccccc1-n1nnnc1SCC(=O)Nc1cc2oc3ccccc3c2cc1OC,43.6%
17,O=C(CN1CCN(CCOCCO)CC1)N1c2ccccc2Sc2ccc(Cl)cc21,-24.7%
18,c1ccc(CN2CCN(c3ncnc4c3[nH]c3ccccc34)CC2)cc1,15.2%
19,Cc1ccc(S(=O)(=O)N(C)CC(=O)N2CCN(c3ccccn3)CC2)cc1,6.4%
20,CCOC(=O)CC(=O)CSc1nc2sc(C)cc2c(=O)n1Cc1ccco1,-13.3%
21,OC(COc1c(Cl)cc(Cl)cc1Cl)CN1CCCCC1 (stereo unspecified),7.4%
22,O=C(OCCN1CCOCC1)c1cccnc1,0.3%
23,COc1ccc(C2=CC(c3sccc3C)n3nnnc3N2)cc1 (stereo unspecified),12.4%
24,CCOC(=O)c1[nH]c(C)c(C(=O)OCC)c1C,-6%
25,CCOC(=O)CSc1nc(N)cc(=O)[nH]1,-12%

# — PubChem BioAssay AID430 (Sanford-Burnham Center for Chemical Genomics, 2006)
